# Measurements published in the supplement of paper PMC8007513.
# Counter-ions that a name gives are not always drawn. ± gives the standard error. In all, about 1,300 compounds went through this assay and about 130 (10%) showed an effect of 50% or more. This excerpt belongs to a sample that is enriched for strong results.
# Test system: Trichoderma virens ATCC 9645
# Assay: growth yield (OD600) with compound + IPBC relative to untreated control; higher = less growth inhibition
# Details: compound concentration: 100 uM, IPBC concentration: 200 ng/ml
# How it was run: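 Trichoderma virens ATCC 9645 spores from 7-day potato dextrose agar plates were suspended in potato dextrose broth at 15,000 spores ml^−1. Aliquots of 100 μl with library compounds at 100 μM final, with or without a co-applied biocide at 200 ng ml^−1, were grown in 96-well plates at 30 °C. OD600 was read at 40 h and 72 h on a BioTek EL800. Growth is expressed relative to the control without either agent, as means of duplicate screens.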
Structure (SMILES),growth yield (40 h) [%],growth yield (72 h) [%]
CC(C)CC(N(C)C)C1(c2ccc(Cl)cc2)CCC1 (centres undefined) [Sibutramine hydrochloride] + CCCCNC(=O)OCC#CI [3-iodo-2-propynyl butylcarbamate (IPBC)],76.7 ± 0.79,90.82 ± 0.42
CCn1cc(C(=O)O)c(=O)c2ccc(C)nc21 [Nalidixic acid sodium salt] + CCCCNC(=O)OCC#CI [3-iodo-2-propynyl butylcarbamate (IPBC)],49.2 ± 1.6,100 ± 2.1
CCCSc1ccc2[nH]c(NC(=O)OC)nc2c1 [Albendazole] + CCCCNC(=O)OCC#CI [3-iodo-2-propynyl butylcarbamate (IPBC)],87.7 ± 8.9,99.7 ± 2.8
Clc1ccc(Cn2c(CN3CCCC3)nc3ccccc32)cc1 [Clemizole hydrochloride] + CCCCNC(=O)OCC#CI [3-iodo-2-propynyl butylcarbamate (IPBC)],73.5 ± 1.4,98.5 ± 1.4
CCOC(=O)OC(C)OC(=O)[C@@H]1N2C(=O)[C@@H](NC(=O)[C@H](N)c3ccccc3)[C@H]2SC1(C)C (some centres undefined) [Bacampicillin hydrochloride] + CCCCNC(=O)OCC#CI [3-iodo-2-propynyl butylcarbamate (IPBC)],89.1 ± 7.5,92.3 ± 3.8
Cc1cccn2c(=O)c(-c3nnn[nH]3)cnc12 [Pemirolast potassium] + CCCCNC(=O)OCC#CI [3-iodo-2-propynyl butylcarbamate (IPBC)],72.7 ± 1.9,84.4 ± 2
CNCCC=C1c2ccccc2CCc2ccccc21 [Nortriptyline hydrochloride] + CCCCNC(=O)OCC#CI [3-iodo-2-propynyl butylcarbamate (IPBC)],70.5 ± 2.2,94.28 ± 0.73
CCn1cc(C(=O)O)c(=O)c2cnc(N3CCCC3)nc21 [Piromidic acid] + CCCCNC(=O)OCC#CI [3-iodo-2-propynyl butylcarbamate (IPBC)],99.9 ± 14,99.5 ± 5.3
COC(=O)Nc1nc2cc([S+]([O-])c3ccccc3)ccc2[nH]1 (centres undefined) [Oxfendazol] + CCCCNC(=O)OCC#CI [3-iodo-2-propynyl butylcarbamate (IPBC)],93.4 ± 6.3,98.2 ± 4.2
C=C[C@H]1CN2CC[C@H]1C[C@@H]2[C@@H](O)c1ccnc2ccc(OC)cc12 [Quinidine hydrochloride monohydrate] + CCCCNC(=O)OCC#CI [3-iodo-2-propynyl butylcarbamate (IPBC)],77.7 ± 7.5,89.8 ± 6.3
CC(C(=O)O)c1ccc(C(=O)c2cccs2)cc1 (centres undefined) [Suprofen] + CCCCNC(=O)OCC#CI [3-iodo-2-propynyl butylcarbamate (IPBC)],86.6 ± 14,89.1 ± 8.6
CN(C)C/C=C(/c1ccc(Br)cc1)c1cccnc1 [Zimelidine dihydrochloride monohydrate] + CCCCNC(=O)OCC#CI [3-iodo-2-propynyl butylcarbamate (IPBC)],77.8 ± 0.95,93.5 ± 2.1
CC(C)(C)NC[C@H](O)COc1cccc2c1CCCC2=O [(-) -Levobunolol hydrochloride] + CCCCNC(=O)OCC#CI [3-iodo-2-propynyl butylcarbamate (IPBC)],97.8 ± 16,99.2 ± 11
c1ccc(C2CN3CCSC3=N2)cc1 (centres undefined) [Tetramisole hydrochloride] + CCCCNC(=O)OCC#CI [3-iodo-2-propynyl butylcarbamate (IPBC)],87.8 ± 9.1,93.1 ± 4.8
CN(c1nccc(=O)[nH]1)C1CCN(c2nc3ccccc3n2Cc2ccc(F)cc2)CC1 [Mizolastine] + CCCCNC(=O)OCC#CI [3-iodo-2-propynyl butylcarbamate (IPBC)],70.2 ± 3.2,88.1 ± 4.8
CCn1cc(C(=O)O)c(=O)c2cnc(N3CCNCC3)nc21 [Pipemidic acid] + CCCCNC(=O)OCC#CI [3-iodo-2-propynyl butylcarbamate (IPBC)],85.1 ± 3.2,90.1 ± 3
C=C(NC(=O)C(=C)NC(=O)c1csc(C2=N[C@@H]3c4csc(n4)[C@H]4NC(=O)c5csc(n5)[C@H]([C@](C)(O)[C@@H](C)O)NC(=O)[C@H]5CSC(=N5)/C(=C/C)NC(=O)[C@H]([C@@H](C)O)NC(=O)c5csc(n5)[C@]3(CC2)NC(=O)[C@H](C)NC(=O)C(=C)NC(=O)[C@H](C)NC(=O)[C@H]([C@@H](C)CC)N[C@@H]2C=Cc3c([C@H](C)O)cc(nc3[C@H]2O)C(=O)O[C@@H]4C)n1)C(N)=O [Thiostrepton] + CCCCNC(=O)OCC#CI [3-iodo-2-propynyl butylcarbamate (IPBC)],101 ± 2.5,100 ± 1.6
CCC[C@H](N[C@@H](C)C(=O)N1[C@H](C(=O)O)C[C@@H]2CCCC[C@@H]21)C(=O)OCC [Perindopril] + CCCCNC(=O)OCC#CI [3-iodo-2-propynyl butylcarbamate (IPBC)],98.8 ± 5.1,97.5 ± 3.1
NC[C@H]1O[C@H](O[C@H]2[C@H](O[C@@H]3O[C@H](CO)[C@@H](O)[C@H]3O)[C@@H](O)[C@H](N)C[C@@H]2N)[C@H](N)[C@@H](O)[C@@H]1O [Ribostamycin sulfate salt] + CCCCNC(=O)OCC#CI [3-iodo-2-propynyl butylcarbamate (IPBC)],91.5 ± 6.3,96.1 ± 3.4

Structure (SMILES),growth yield (40 h) [%],growth yield (72 h) [%]
O=C(c1ccc(F)cc1)C1CCN(CCn2c(=O)[nH]c3ccccc3c2=O)CC1 [Ketanserin tartrate hydrate] + CCCCNC(=O)OCC#CI [3-iodo-2-propynyl butylcarbamate (IPBC)],98.5 ± 8.3,101 ± 3.2
COc1ccc(C(CN(C)C)C2(O)CCCCC2)cc1 (centres undefined) [Venlafaxine] + CCCCNC(=O)OCC#CI [3-iodo-2-propynyl butylcarbamate (IPBC)],85.6 ± 4.3,89 ± 3
N#Cc1cc(NC(=O)C(=O)O)c(Cl)c(NC(=O)C(=O)O)c1 [Lodoxamide] + CCCCNC(=O)OCC#CI [3-iodo-2-propynyl butylcarbamate (IPBC)],114 ± 10,109 ± 12
CCCOc1ccc2[nH]c(NC(=O)OC)nc2c1 [Oxibendazol] + CCCCNC(=O)OCC#CI [3-iodo-2-propynyl butylcarbamate (IPBC)],44.6 ± 2.1,85 ± 4.8
Nc1c(Br)cc(Br)cc1CN[C@H]1CC[C@H](O)CC1 [Ambroxol hydrochloride] + CCCCNC(=O)OCC#CI [3-iodo-2-propynyl butylcarbamate (IPBC)],73.2 ± 2.1,88.9 ± 2.5
COC(=O)C1=C(C#N)NC(C)=C(C(=O)OC(C)C)C1c1cccc([N+](=O)[O-])c1 (centres undefined) [Nilvadipine] + CCCCNC(=O)OCC#CI [3-iodo-2-propynyl butylcarbamate (IPBC)],107.2 ± 0.16,102 ± 2.5
CCCCc1ccc2[nH]c(NC(=O)OC)nc2c1 [Parbendazole] + CCCCNC(=O)OCC#CI [3-iodo-2-propynyl butylcarbamate (IPBC)],27 ± 4.1,80.2 ± 2.2
Cc1cc(O)c(C(=O)N[C@@H](C(=O)N[C@@H]2C(=O)N3C(C(=O)O)=C(CSc4nnnn4C)CS[C@H]23)c2ccc(O)cc2)cn1 [Cefpiramide] + CCCCNC(=O)OCC#CI [3-iodo-2-propynyl butylcarbamate (IPBC)],89.4 ± 2.7,90.9 ± 1.4
COC(=O)Nc1nc2cc(C(=O)c3ccccc3)ccc2[nH]1 [Mebendazole] + CCCCNC(=O)OCC#CI [3-iodo-2-propynyl butylcarbamate (IPBC)],68 ± 1.9,89.36 ± 0.63
CC(C(=O)O)c1ccc2c(c1)[nH]c1ccc(Cl)cc12 (centres undefined) [Carprofen] + CCCCNC(=O)OCC#CI [3-iodo-2-propynyl butylcarbamate (IPBC)],33.2 ± 0.16,68.3 ± 1.1
COC(=O)Nc1nc2cc(C(=O)c3ccc(F)cc3)ccc2[nH]1 [Flubendazol] + CCCCNC(=O)OCC#CI [3-iodo-2-propynyl butylcarbamate (IPBC)],86.4 ± 5.4,91.1 ± 4.9
Cc1nc2n(c(=O)c1CCN1CCC(c3noc4cc(F)ccc34)CC1)CCCC2O (centres undefined) [Paliperidone] + CCCCNC(=O)OCC#CI [3-iodo-2-propynyl butylcarbamate (IPBC)],82.28 ± 0.32,90.09 ± 0.32
CCN(CC)CC#CCOC(=O)C(O)(c1ccccc1)C1CCCCC1 (centres undefined) [Oxybutynin chloride] + CCCCNC(=O)OCC#CI [3-iodo-2-propynyl butylcarbamate (IPBC)],74.18 ± 0.16,88.52 ± 0.63
CC(C)NCC(O)COc1ccc(CCOCC2CC2)cc1 (centres undefined) [Betaxolol hydrochloride] + CCCCNC(=O)OCC#CI [3-iodo-2-propynyl butylcarbamate (IPBC)],90.2 ± 11,99.4 ± 4.2
CC(C)Cc1ccc([C@H](C)C(=O)O)cc1 [S-(+)-ibuprofen] + CCCCNC(=O)OCC#CI [3-iodo-2-propynyl butylcarbamate (IPBC)],70.68 ± 0.16,96.7 ± 1.7
COc1ccc(CCN2CCC(Nc3nc4ccccc4n3Cc3ccc(F)cc3)CC2)cc1 [Astemizole] + CCCCNC(=O)OCC#CI [3-iodo-2-propynyl butylcarbamate (IPBC)],5.08,4.3 ± 0.32
CCNC(=O)CCC/C=C\C[C@@H]1[C@@H](/C=C/[C@@H](O)CCc2ccccc2)[C@H](O)C[C@@H]1O [Bimatoprost] + CCCCNC(=O)OCC#CI [3-iodo-2-propynyl butylcarbamate (IPBC)],94.5 ± 5.6,95.4 ± 4.2
O=C1CN(/N=C/c2ccc(-c3ccc([N+](=O)[O-])cc3)o2)C(=O)N1 [Dantrolene sodium salt] + CCCCNC(=O)OCC#CI [3-iodo-2-propynyl butylcarbamate (IPBC)],103 ± 3.8,104 ± 3.1
